Bioassay records: PubChem, National Center for Advancing Translational Sciences (NCATS)
Pf Dd2 growth = blocks in vitro growth of P. falciparum Dd2. P. falciparum Dd2 growth, SYBR Green, 72 h. Potency, µM (highest dose often 28.9 µM), for inactives: at the highest dose activity, negative = inhibition, actives largely listed as inhibitors. AID 1347417. 4.3% of 120,000 active; active means well fitted inhibition curve with a large enough effect;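 further: plate controls were DMSO vehicle for no effect and reference drug for full effect; nearly all actives have a fitted effect of over 65% in size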
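Infected erythrocytes (Dd2, 0.3% parasitemia, 2.5% hematocrit final) are added to compound in RPMI-1640/Albumax II medium, grown 72 h at 37C in low oxygen, then lysed with saponin/Triton-X containing SYBR Green and read by fluorescence.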
* marks the source's active call; other numbers are inactive results; i = inactive; [ ] = remark or other dose. The entries come from a sample that favours hits as a whole. Potency means the concentration at half of the fitted maximal effect.

SMILES	Pf Dd2 growth
O=C(C1CCc2nnc(-c3ccc(Cl)cc3Cl)n21)N1CCN(c2ncccn2)CC1 (stereo unspecified)	5%
O=C(c1ccccc1)N1CCC2(CC1)CN[S+](=O)([O-])c1cccnc1O2	13%
CN(Cc1ccc(F)cc1)Cc1ccc(OC(F)(F)F)cc1	-7%[44.1 µM]
CCc1nnc2ccc(NC(C)C)nn12	2%
COc1ccc(-n2ncc(C(=O)NCCc3ccsc3)c2C2CCN(C(=O)OC(C)(C)C)CC2)cc1	-27%
Cc1cccc(C)c1NC(=O)c1ccc2c(c1)N(Cc1cccc(Cl)c1)C(=O)c1ccccc1S2=O (stereo unspecified)	-16%
O=C(NCc1ccc2c(c1)CCN2C(=O)c1ccc(F)cc1)c1ccco1	2.8µM*
CCc1noc(-c2cn(C3CCN(C(=O)Cc4ccc(Cl)cc4)CC3)nn2)n1	i
CCOC(=O)c1ccc(NC(=O)c2c(NCc3cccs3)sc3c2CCCCC3)cc1	10µM*
CN(C)C[C@@H]1CN(Cc2ccccc2)C[C@H]1NC(=O)c1cn(C)cn1	4%
CC(C)(C)C1CCc2c(sc(NC(=O)c3ccc(Cl)cc3)c2C(=O)NCc2ccco2)C1 (stereo unspecified)	5.6µM*
COCCN1C(=O)c2ccccc2C(C(=O)Nc2nc3ccccc3s2)C12CCCCC2 (stereo unspecified)	2.5µM*
Cc1oc2c(c1C(=O)NCCN(C)C)CN(C(=O)c1ccncc1)CC2	-9%
COc1ccc(S(=O)(=O)N2CCCC(Cc3noc(-c4ccccc4)n3)C2)cc1 (stereo unspecified)	4.5µM*
COC(=O)c1ccccc1NC(=O)c1cc2c(s1)-c1ccccc1OC2	19%
COc1ccc([C@@H](NC(=O)c2ccc3nnnn3c2)C2CC(O)C2)cn1 (stereo partly specified)	-7%
FC(F)(F)Oc1ccc(-c2cnc([C@@H]3COCCN3Cc3ccncc3)[nH]2)cc1	i
CCN(CC)C(=O)c1csc(N2CCN(c3cccc(Cl)c3)CC2)n1	i
CCN1CC(C(=O)N2CCN(Cc3cccc(F)c3)C(=O)C2)CC1=O (stereo unspecified)	-2%
COc1ccc(CC(=O)N2CCn3c(nnc3-c3ccc(OC)cc3)C2)cc1	0%
COc1ccc(Cn2c3c(c(=O)n2Cc2ccccc2)CCN(Cc2cccc(O)c2)C3)cc1	i
Cc1ncc(CC(=O)N2CCCC(C)(Cc3ccc4c(c3)OCO4)C2)c(=O)[nH]1 (stereo unspecified)	-8%
CCNC(=O)N1CCC(OC2CCN(S(C)(=O)=O)CC2)CC1	10%
COc1ncccc1-c1cc(-c2c(C)noc2C)c2cncn2c1	10µM*
NC(=O)[C@@H]1C[C@@H](O)[C@H](O)[C@@H]2NC(=S)N(CC3CCCCC3)[C@@H]21	12%[44.1 µM]
SMILES	Pf Dd2 growth
CCn1cc(C(=O)N2CCN(c3cc(C)ccc3C)CC2)c(=O)c2cc(S(=O)(=O)N3CCOCC3)ccc21	-6%
CCCc1noc(CN(C)C(=O)[C@@]23CNC[C@@H]2CN(Cc2ccccc2)C3)n1	-26%
CC#CCn1cc2c3c(cccc31)[C@H](CC(C)C)N[C@H](C(=O)OC)C2	i
Cc1ccc(-n2nc3c(N4CCC(C(=O)NC(C)C)CC4)nnc(C)c3c2C)cc1	55%[5.79 µM]
Cc1ccc(C(CC(=O)N2CCC(C)CC2)c2cn(C)c3ccccc23)cc1 (stereo unspecified)	-27%
COc1ccc(C(=O)NC(C(=O)NCC(C)C)C2CCN(C(=O)C3CCCC3)CC2)cc1 (stereo unspecified)	i
Cc1cc(C(=O)N2CCC(c3noc(-c4ccccc4)n3)C2)n[nH]1 (stereo unspecified)	i[5.79 µM]
CN1C(=O)CC[C@]2(C(=O)NCc3ccc(F)c(Cl)c3)CCCC[C@@H]12	14%
COc1ccc(NC(=O)CCCSc2nc(-c3ccco3)cc(C(F)(F)F)n2)cc1	85%
Cc1cc2nc(CO[C@H]3CN(Cc4ccc(C(=O)O)cc4)C[C@H]3F)[nH]c2cc1C	i
CCN1CCN(C(c2ccccc2F)c2c(O)cc(C)n(CCOC)c2=O)CC1 (stereo unspecified)	i
CN1CCC(N2CCN(C(=O)CCc3ccccc3)CC2)C1=O (stereo unspecified)	16%
CCN(CC)Cc1ccc2c(c1)CN(C(=O)COc1ccc(C)cc1)CCO2	2.8µM*
COc1ccc(C)cc1NC(=O)c1ccc2c(Cl)c3c(nc2c1)CCC3	30%
Cc1ccccc1-c1nccc2c(=O)cc(C3=CCOCC3)oc12	10µM*
COCCOc1ccnc(-c2noc([C@@H]3CCCN3C3CCN(C(C)=O)CC3)n2)c1	-17%[44.1 µM]
Cc1c(C(C)NC(=O)CN2CCOC2=O)cnn1-c1ccc(F)cc1F (stereo unspecified)	5%
O=C1N[C@@H]2CCN(C(=O)c3ccc(C(F)(F)F)cc3)[C@@H]2C(=O)N1c1ccc(F)cc1	-21%[44.1 µM]
O=C(NCC1CCOCC1)c1cccc(C(F)(F)F)c1	16%
COCCOc1cc(C)c2c(c1C)C[C@H](C(C)C(=O)N1CCSCC1)CC2 (stereo partly specified)	10µM*
CCCOc1ccc(CNC(=O)C(C)C2CCOCC2)cc1 (stereo unspecified)	13%
CCCN[C@H]1C[C@@H](Cc2cc(COc3ccccc3)on2)C1(C)C	i
CC(=O)C1=C(c2ccc(C)cc2)N(C(C)=O)n2c(nnc2-c2ccccc2)S1	7.9µM*
CCOc1ccc(NC(=O)Cn2cc(C(=O)c3ccccc3)c(=O)c3cc4c(cc32)OCO4)cc1	-1%
CN1CC(=O)N(C2CCNCC2)Cc2c(NCCO)ncnc21	7%
SMILES	Pf Dd2 growth
O=C(O)CCC(=O)N1CCC2(Cc3ccccc3N(C(=O)C3CCCC3)C2)C1 (stereo unspecified)	21%
O=C(c1ccccc1)N1CCN(CCc2ccccn2)CC1	26%
COc1ccc2[nH]c(C(=O)N[C@H]3COC[C@H]3Cc3cc(C)no3)c(C)c2c1	0%
O=C(c1ccc(Cl)cc1)N1CCC(N(C(=O)C2CC2)C2CCOCC2)CC1	-18%
Cc1ccc(C)c(C(=O)N2CCC(c3nc4c(nnn4Cc4ccccc4)c(=O)[nH]3)CC2)c1	11µM*
Fc1ccc(-c2cnc3n2C[C@H](CN(Cc2ccccc2)Cc2ccccc2)OC3)cc1	6.3µM*
CC(=O)NC1(C)CCCN(Cc2cc(Br)cs2)C1 (stereo unspecified)	i
O=C(NCc1nnc2n1C(C(=O)NCc1ccc(F)cc1)CC2)c1ccc(Cl)cc1Cl (stereo unspecified)	10%
COc1ccc(S(=O)(=O)NC[C@H]2O[C@@H](CO)[C@@H](O)[C@H]2N2CCCC2)cc1	-17%[44.1 µM]
COc1cccc(NC(=O)c2cnc(-c3ccc(C)cc3)nc2-c2ccncc2)c1	-23%
COC(=O)c1c(NC(=O)c2c(OC)cccc2OC)sc2c1CCCC2	18%
CC(=O)Nc1ccc(CN2CCC3(CC2)CC(c2cccc(C(F)(F)F)c2)=NO3)cc1	10µM*
COCc1nc2nccc(-c3ccsc3)n2n1	-1%
CN(C)CCNC(=O)Cn1nc(N2CCN(c3ccccc3)CC2)ccc1=O	51%
c1ccc(Nc2c(-c3ccccc3)nc3ncccn23)cc1	i
O=C(O)[C@@H]1CN(C(=O)c2ccc(=O)[nH]c2)C[C@H]1c1ccc2c(c1)OCO2	4%
Cc1cc(Cl)ccc1NC(=O)N1CCC(Oc2ncccc2C(=O)N2CCOCC2)C1 (stereo unspecified)	38%
COCCOC1CCOC2(CCN(C(=O)NCc3ccccc3)CC2)C1 (stereo unspecified)	-5%
